# ssDAF-12 act: S. stercoralis DAF-12 nuclear receptor activators, primary screen, cell-based, luminescence, HEK293, GRIP1 co-expression, lit1-tk-luc | HEK293 ssDAF-12/GRIP1 lit1-tk-luc reporter; % of 3 µM dafachronic acid response | activation, % at 6.8 µM | 370,000 tested, 1% active;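 active = activation above the mean over all tested compounds plus 3 SD, cut at about 0.9% in these data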;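 also: 0% = DMSO-only wells and 100% = 3 µM delta7-dafachronic acid wells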
# hcDAF-12 act: H. contortus DAF-12 nuclear receptor activators, primary screen, cell-based, luminescence, HEK293, lit1-tk-luc reporter; activation, % at 6.8 µM; HEK293 hcDAF-12 lit1-tk-luc reporter; 0% DMSO, 100% Δ7-dafachronic acid; AID 652067, 2013; 370,000 tested, 1.4% active;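 active = activation above the mean of all tested compounds plus 3 SD, cut at about 5.5% in these data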;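 also: 100% = response to 3 µM Δ7-dafachronic acid high control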
# DAX1 inh-1: DAX1 (NR0B1) inhibitors on StAR promoter, primary screen, cell-based, luminescence, SF-1 (NR5A1), full-length DAX-1. HEK293T StAR-luciferase reporter, SF-1/DAX-1 repression relief. inhibition, % at 6.8 µM. 370,000 tested, 1.1% active. AID 652010, 2013;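 active = inhibition above the mean over all tested compounds plus 3 SD, cut at about 3.6% in these data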;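 also: 0% = DAX-1 cells with DMSO and 100% = cells lacking DAX-1 with DMSO; higher inhibition means more luminescence from relief of DAX-1 repression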
# DAX1 inh-2: DAX1 (NR0B1) inhibitors, primary screen, cell-based, HEK293, Gal4-DAX1, luciferase luminescence; inhibition, % at 6.75 µM; Nuclear receptor subfamily 0 group B member 1 (Homo sapiens), P51843; AID 504766, 2011; 340,000 tested, 0.99% active; HEK293 Gal4-DAX1 luciferase reporter;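 active = inhibition above the mean over all tested compounds plus 3 SD, cut at about 4.2% in these data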;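 also: 0% = DAX1-transfected cells with DMSO and 100% = empty-vector control cells with DMSO; inhibition shows as a rise in luminescence from relieved DAX1 repression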
# Target sequence (P51843 207-470 limits assumed): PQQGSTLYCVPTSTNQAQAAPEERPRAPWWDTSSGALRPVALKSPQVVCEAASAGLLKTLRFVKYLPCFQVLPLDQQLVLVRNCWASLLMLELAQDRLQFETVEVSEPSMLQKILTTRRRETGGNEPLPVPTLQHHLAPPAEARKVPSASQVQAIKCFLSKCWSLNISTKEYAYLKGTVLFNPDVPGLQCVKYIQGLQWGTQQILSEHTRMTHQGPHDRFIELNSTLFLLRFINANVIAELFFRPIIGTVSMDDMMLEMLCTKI
# hgDAF12 agonist: H. glycines DAF-12 receptor agonists, primary screen, cell-based, luminescence, HEK293, GAL4 fusion, UAS-luciferase; HEK293 GAL4-hgDAF12 UAS-luciferase reporter, agonist luminescence; normalized to butyrate control; activation, % at 6.8 µM; 370,000 tested, 1.8% active;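 active = activation above a cutoff set at the mean of all screened compounds plus 3 SD, cut at about 10% in these data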;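 also: 0% = DMSO wells and 100% = sodium butyrate wells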
# An asterisk follows results filed as active; / = no result shown. This is a sample that favours compounds with a hit; in the whole collection about 4.1% have one here.
SMILES,ssDAF-12 act,hcDAF-12 act,DAX1 inh-1,DAX1 inh-2,hgDAF12 agonist
CC(C)c1nc(N(C)S(C)(=O)=O)nc(-c2ccc(F)cc2)c1/C=C/[C@H](O)C[C@@H](O)CC(=O)O,0.5,-0.8,0.7,/,-0.7
CCOC(=O)/C(C#N)=C/c1cn(CCOc2ccccc2)c2ccccc12,6.7*,-1.4,-0.2,-0.1,1.3
CC(C)c1onc(C(=O)N2CCOCC2)c1[N+](=O)[O-],-0.6,-1.9,-0.4,-0.7,-1.5
Nc1cc2sc(-c3ccc(C(=O)O)cc3)nc2cc1Cl,-0.6,3.8,3.1,-0.9,7.8
CC(C)c1cc(C(C)C)c(S(=O)(=O)N2CCCC(C(=O)N3CCN(Cc4ccccc4)CC3)C2)c(C(C)C)c1 (stereo not given),-1.2,3.1,-0.6,/,-1.7
CN1CCCN(S(=O)(=O)c2ccc3c(c2)n(C)c(=O)c(=O)n3C)CC1,-0.8,0.7,2.0,/,2.0
O=C(CN1C(=O)NC2(CCCCCC2)C1=O)Nc1ccccc1[N+](=O)[O-],-0.7,2.4,-0.3,1.3,-2.2
Cc1cccc(Nc2nc(-c3ccc4c(c3)OCCO4)cs2)c1,0.1,5.8*,1.9,2.8,12.6*
Cc1cc(/C=C(\C#N)C(=O)NCc2cccs2)c(C)n1-c1ccccc1F,1.1*,3.8,1.1,2.7,6.8
CCCc1cc(=O)[nH]c(SCCN2C(=O)c3ccccc3C2=O)n1,-1.6,0.5,1.0,5.5*,-0.3
COc1ccccc1NC(=O)C/C(C)=N/NC(=O)c1ccccn1,0.4,3.9,2.1,3.3,12.7*
COc1ccc(C)cc1N(C(=O)c1cccc(F)c1)c1nc2ccccc2s1,0.0,6.5*,0.2,0.2,1.4
Cc1cc(C)cc(NC(=O)NCCCN2CCN(c3ccc(F)cc3)CC2)c1,-1.3,-2.5,-0.6,/,-0.3
CS(=O)(=O)N1CCN(Cc2cc(=O)n3ccsc3n2)CC1,-1.6,-0.8,-0.3,5.2*,-0.6
Cc1cc(NC(=O)c2ccc(NS(=O)(=O)c3ccc(C)c(C)c3)cc2)no1,-1.8,-1.0,0.5,/,-2.0
Cc1ccc(NC2=CC(=O)CC(c3ccco3)C2)c(N)c1 (stereo not given),1.6*,4.3,3.6,2.8,10.6*
COc1ccc(CNC(=O)CCNS(=O)(=O)c2ccc3[nH]c(=O)oc3c2)cc1,-0.2,-2.7,-0.1,/,5.1
Cn1c(-c2ccc(C=O)s2)nc2ccccc21,-0.4,2.7,0.2,0.2,12.0*
COC(=O)C1=C(C)N(c2ccc(OC)cc2)C(C)=C(C(=O)OC)C1c1ccccc1,-0.2,1.1,-0.2,4.9*,0.5
Cc1cccn2cc(-c3ccc(F)cc3)cc12,-1.2,1.8,0.6,0.2,3.8
Nc1nc2ccccc2n1C(=O)c1ccc(F)cc1,-0.2,5.5,3.9*,-2.5,10.0
COc1ccc(Oc2c(Cl)cnn(-c3cc(C)cc(C)c3)c2=O)cc1,-1.5,-1.6,/,/,-1.9
C(/C=C\c1ccco1)=NN1CCN(Cc2cccc3ccccc23)CC1,-1.9,-0.5,-0.5,/,-4.3
C(/C=C/c1ccccn1)=C\c1ccccc1,-0.3,4.6,1.1,5.0*,7.5
COc1ccc(-c2csc(Nc3ccccn3)n2)cc1OC,0.9*,2.6,2.3,4.8*,9.7
SMILES,ssDAF-12 act,hcDAF-12 act,DAX1 inh-1,DAX1 inh-2,hgDAF12 agonist
O=c1cccccc1NN=C1CCCCCC1,-1.5,1.4,0.9,2.8,3.9
C[C@@H]1CN([C@@H](C)CO)C(=O)c2cccc(NC(=O)Nc3cccc4ccccc34)c2O[C@H]1CN(C)S(=O)(=O)c1ccc2c(c1)OCCO2,-1.5,-2.1,/,/,0.2
COc1ccc(CNCC#Cc2ccc(C)cc2)c(OC)c1,-1.4,-1.8,-0.7,/,-3.5
Cc1ccccc1-n1c(-c2ccoc2C)n[nH]c1=S,1.3*,3.1,-0.2,-0.7,1.7
O=C(c1cc(-c2cccc(O)c2)on1)N1CCCCCC1,0.6,3.7,2.1,3.1,8.9
O=C(Cc1ccccc1)c1ccc(N2CCOCC2)cc1,-0.6,0.8,1.1,1.1,11.1*
C/C(=N\NC(=O)c1ccc(C)cc1)c1c(C)[nH]n(-c2ccccc2)c1=O,-0.4,0.6,0.2,0.9,5.5
Cc1nn(C)cc1/C=N/NC(=O)c1ccco1,-0.7,1.7,1.1,4.9*,7.7
Cc1cn2nc(N)c3ccccc3c2n1,-0.5,2.7,-0.9,-0.7,1.2
Cc1onc(-c2ccccc2)c1CNC(=O)C1COc2ccccc2O1 (stereo not given),-1.7,-0.1,-0.1,4.6*,1.2
CCn1c(SCC(=O)Nc2ccc(S(=O)(=O)Nc3cc(C)nc(C)n3)cc2)nc2sc(C)c(C)c2c1=O,-1.5,-0.8,-0.7,/,4.7
COc1ccc(-c2cc(-c3nnc(SCC(=O)Nc4ccc(-c5nc6ccc(C)cc6s5)cc4)n3N)[nH]n2)cc1,-0.3,3.3,1.3,/,12.9*
CCN(C[C@H]1N[C@@](C)(C(=O)OC)[C@H]2C(=O)N(Cc3ccccc3)C(=O)[C@@H]12)C(=O)C1CCCCC1,-1.4,-1.0,-1.3,-1.6,-3.3
COc1cc(O)c(C(CC(=O)N2CCCC(C)C2)c2ccccc2)c(OC)c1 (stereo not given),-1.3,1.1,/,/,2.2
CC(C)(C)Cc1c(-c2ccc(Br)cc2)nc2ccc(Br)cn12,-0.8,-0.5,-0.4,0.5,2.4
CCN(CC)C(=O)CC[C@H]1CC[C@]2(CCCN(c3ccccc3)C2)O1,-0.6,-0.3,-1.5,/,2.1
Cc1ccc(C(=O)N/N=C2\CC3CC=CC23)c(C)c1 (stereo not given),-0.8,0.7,-0.4,5.7*,6.7
CCOC(=O)C1CCN(C(=O)C2(NC(=O)NC3CCCCC3)CCCCC2)CC1,-1.4,-1.5,-0.1,-0.2,0.4
Cc1ccc(NC(=O)CNCc2ccccc2OCC(=O)Nc2ccc(I)cc2)cc1,-1.3,-3.2,-0.2,/,4.4
COc1ccc(C(=O)Nc2ccc(/C(C)=N/NC(=O)c3ccncc3)cc2)cc1,0.4,1.1,1.2,0.6,9.4
Cc1cccc(N=NC(=S)NNc2cccc(C)c2)c1,0.2,6.1*,3.7*,2.3,9.3
CCOc1ccc(N(C(C)=O)C2C=CS(=O)(=O)C2)cc1 (stereo not given),-1.0,-0.3,-0.2,5.3*,2.7
Oc1ccc(-c2csc(Nc3ncccn3)n2)cc1O,-0.1,5.5,3.5,0.2,9.8

# Assay outcomes (PubChem)
